Values without a mark were called inactive. Inconclusive results are not listed. Activity calls are given as the source filed them. Unless noted, calls come from the whole dose curve; as a rule, active = well fitted curve in either direction with a large enough effect (not every such curve was filed as active); inconclusive = small, poorly fitted or top-dose-only effect, or another doubt; inactive = flat fitted curve, though single readings scatter.
How the values were obtained:
[1] = molecular target: Lysosomal acid glucosylceramidase (Homo sapiens) (UniProt P04062); assay: Glucocerebrosidase-p2 (AID 348; in the data active = potency below about 10 µM; note: potency is the fitted concentration of half-maximal effect); conditions: purified GBA, blue fluorogenic substrate, 40 min
Outline: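 Normal human glucocerebrosidase (0.2 nM) with blue fluorogenic substrate (80 uM final) in citrate/phosphate pH 5.9 with 10mM sodium taurocholate, 0.01% tween-20; 40 min RT, NaOH/glycine stop; fluorescence Ex 365/Em 440; AC50 from a titration from 0.6 nM upwards.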

[2] = AP1 Signaling Pathway (AID 357); conditions: ME-180 AP-1-bla reporter, EGF-induced, beta-lactamase ratio, 5 h; at 7.69 µM (top of the series) unless noted;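 note: ME-180 reporter cells stimulated with EGF at its EC50 level; % is set by controls: 0 for no effect and ±100 for the full control effect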
Outline: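 First, ME-180 AP-1-bla cells were cultured overnight at 37 °C in low-serum Opti-MEM. Next, titrated compounds with EC50 EGF were incubated 5 hours. Finally, CCF4 was added for 2.5 hours and the 460/530 nm ratio recorded.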

[3] = molecular target: Cytochrome P450 1A2 (Homo sapiens) (UniProt P05177); assay: p450-cyp1a2 (AID 410; calls by dose curve; note: potency is the fitted concentration of half-maximal effect;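 for activity change, negative = inhibition: -100% = full effect of reference inhibitor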); conditions: recombinant CYP1A2, luciferin-ME demethylation, luminescence; series mostly up to 11.4 µM
Outline: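 20nM CYP1A2, 100uM Luciferin-ME (=Km), 100mM KPO4; cpd 10 min RT; +NADPH regen, 60 min RT; stop/detect 20 min; luminescence. Normalized to furafylline 57 uM = full inhibition.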

[4] = NFAT Signaling Pathway (AID 444); conditions: Jurkat NFAT-bla M1, carbachol, beta-lactamase ratio, 5 h; at 7.69 µM (top of the series) unless noted;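 note: carbachol stimulus at about its EC50 of 1 µM final; % is set by controls: 0 for no effect and ±100 for the full control effect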
Outline: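 Read-out: CCF4 FRET ratio (460 nm/530 nm) after 1 h RT dye loading, used for %activity and AC50 from titration series. Cells: Jurkat NFAT-β-lactamase/M1 line, treated with compound plus 1 uM carbachol for 5 h, 37 °C.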

[5] = Stat Signaling Pathway (AID 446); conditions: ME-180 (cervical carcinoma) SIE beta-lactamase reporter, IL-6 stimulated, 5 h; at 7.69 µM (top of the series) unless noted;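 note: ME-180 cervical cancer cells given 40 pM IL-6 alongside compound; SIE-controlled beta-lactamase reporter measured as 460/530 nm FRET emission ratio; % is set by controls: 0 for no effect and ±100 for the full control effect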
Outline: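 Overnight-plated ME-180 cells bearing a STAT Inducible Element beta-lactamase reporter; 5 h co-exposure to compound and 40 pM IL-6; values normalized to 300 pM IL-6 and 125 nM JAK inhibitor controls.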

[6] = molecular target: Glucocorticoid receptor (Homo sapiens) (UniProt P04150); assay: GR-GFP Redistribution (AID 450;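 active = compounds whose dose series gives a full or clear partial fitted curve of increased nuclear translocation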; note: potency is the fitted concentration of half-maximal effect); conditions: U2OS GR-GFP nuclear translocation, laser cytometry, 2 h
[7] = molecular target: Glucocorticoid receptor (Homo sapiens) (UniProt P04150); assay: GR-EFC Redistribution (AID 451; calls by dose curve; note: potency is the fitted concentration of half-maximal effect); conditions: CHO-K1 GR-EFC translocation, beta-gal luminescence, 2 h
Outline: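 Translocation of GR-ED fusion to nuclear EA restores b-gal, read by luminescence after 1 h room-temperature detection. Engineered CHO-K1 biosensor cells, 1,000/well, exposed 2 h at 37 C to titrations up to 46 uM final.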

[8] = molecular target: Mitogen-activated protein kinase 10 (Mus musculus) (UniProt Q61831); assay: JNK3 AlphaScreen Assay (AID 530); conditions: JNK3 lysate, c-Jun phosphorylation; series mostly up to 11.4 µM;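 note: kinase came from lysate of stimulated human HepG2 cells; signal reports phosphorylation of biotinylated GST-cJun 1-79 at Ser73 with 10 µM ATP; % is set by controls: 0 for no effect and ±100 for the full control effect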
Outline: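 Kinase buffer: 20 mM Tris-HCl pH 7.6, 10 mM MgCl2, 1 mM DTT, 0.1 mM Na3VO4, 0.01% Tween-20; ATP 10 uM. Substrate biotin-GST-cJun(1-79), enzyme from activated HepG2 lysates. Detection by Ser73 phospho-antibody AlphaScreen.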

[9] = molecular target: 3',5'-cyclic-AMP phosphodiesterase 4B (Homo sapiens) (UniProt Q07343); assay: qHTS Assay for Inhibitors of PDE-IV (AID 607; active = well fitted activation curve with a large enough effect in the main read-out, with a control signal flat, not every such curve was filed as active; note: % of control where 0% means no effect); conditions: HEK293 ACTOne CNG channel cells, membrane potential fluorescence; series mostly up to 22.9 µM
Outline: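 Live HEK293 cells with a modified cyclic nucleotide-gated (CNG) channel report intracellular cAMP via membrane-potential dye fluorescence (ex 535/em 590 nm). Endogenous PDE-IV was targeted. Compounds were tested at up to 22.9 uM final; RO 20-1724 100 uM served as control.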

3',5'-cyclic-AMP phosphodiesterase 4B (Homo sapiens), sequence (Q07343 whole entry, looked up): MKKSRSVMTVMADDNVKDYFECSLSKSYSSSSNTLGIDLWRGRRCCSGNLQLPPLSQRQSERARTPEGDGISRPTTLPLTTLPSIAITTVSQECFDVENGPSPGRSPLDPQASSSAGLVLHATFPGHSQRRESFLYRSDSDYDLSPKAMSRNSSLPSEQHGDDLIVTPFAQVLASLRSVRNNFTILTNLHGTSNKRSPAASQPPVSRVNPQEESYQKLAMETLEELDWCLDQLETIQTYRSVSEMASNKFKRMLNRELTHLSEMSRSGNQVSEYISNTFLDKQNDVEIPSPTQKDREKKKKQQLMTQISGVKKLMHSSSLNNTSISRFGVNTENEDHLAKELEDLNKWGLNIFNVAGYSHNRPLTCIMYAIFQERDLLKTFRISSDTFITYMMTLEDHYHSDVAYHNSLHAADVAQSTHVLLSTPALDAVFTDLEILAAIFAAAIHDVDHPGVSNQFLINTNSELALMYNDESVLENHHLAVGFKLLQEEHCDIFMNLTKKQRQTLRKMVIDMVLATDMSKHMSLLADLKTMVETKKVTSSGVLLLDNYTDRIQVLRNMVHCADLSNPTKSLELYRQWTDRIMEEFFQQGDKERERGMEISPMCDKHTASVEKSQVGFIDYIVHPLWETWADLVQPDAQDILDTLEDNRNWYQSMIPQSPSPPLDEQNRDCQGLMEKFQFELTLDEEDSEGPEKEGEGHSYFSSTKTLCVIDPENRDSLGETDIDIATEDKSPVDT
Cytochrome P450 1A2 (Homo sapiens), sequence (P05177 whole entry, looked up): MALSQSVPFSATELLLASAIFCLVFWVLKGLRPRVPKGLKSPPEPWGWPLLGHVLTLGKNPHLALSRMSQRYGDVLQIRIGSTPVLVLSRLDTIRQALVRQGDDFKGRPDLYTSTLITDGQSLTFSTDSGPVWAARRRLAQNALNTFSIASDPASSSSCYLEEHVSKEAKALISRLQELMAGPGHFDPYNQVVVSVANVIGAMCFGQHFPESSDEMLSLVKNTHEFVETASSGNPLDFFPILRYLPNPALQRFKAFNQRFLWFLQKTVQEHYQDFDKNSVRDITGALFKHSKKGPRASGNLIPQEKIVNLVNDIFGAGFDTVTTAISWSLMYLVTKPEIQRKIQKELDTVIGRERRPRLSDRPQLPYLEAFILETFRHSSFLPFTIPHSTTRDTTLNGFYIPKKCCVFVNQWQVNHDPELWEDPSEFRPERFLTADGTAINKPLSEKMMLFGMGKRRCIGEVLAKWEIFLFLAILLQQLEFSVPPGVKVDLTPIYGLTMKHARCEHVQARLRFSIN
Lysosomal acid glucosylceramidase (Homo sapiens), sequence (P04062 whole entry, looked up): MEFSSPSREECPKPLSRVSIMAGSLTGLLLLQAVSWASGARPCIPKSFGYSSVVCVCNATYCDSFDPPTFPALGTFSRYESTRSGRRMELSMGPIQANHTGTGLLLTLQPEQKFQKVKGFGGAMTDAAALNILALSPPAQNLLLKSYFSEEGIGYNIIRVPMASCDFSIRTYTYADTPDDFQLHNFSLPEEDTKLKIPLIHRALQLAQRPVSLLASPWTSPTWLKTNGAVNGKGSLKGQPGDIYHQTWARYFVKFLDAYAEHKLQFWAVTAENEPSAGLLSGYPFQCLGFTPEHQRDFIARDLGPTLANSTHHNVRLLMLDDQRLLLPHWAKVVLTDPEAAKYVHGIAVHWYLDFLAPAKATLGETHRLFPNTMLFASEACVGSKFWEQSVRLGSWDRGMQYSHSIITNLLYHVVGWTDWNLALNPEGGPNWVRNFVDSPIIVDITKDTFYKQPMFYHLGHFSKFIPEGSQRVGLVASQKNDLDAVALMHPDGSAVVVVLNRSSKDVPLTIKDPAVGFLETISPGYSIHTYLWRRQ
Glucocorticoid receptor (Homo sapiens), sequence (P04150 whole entry, looked up, the tested form may be a part): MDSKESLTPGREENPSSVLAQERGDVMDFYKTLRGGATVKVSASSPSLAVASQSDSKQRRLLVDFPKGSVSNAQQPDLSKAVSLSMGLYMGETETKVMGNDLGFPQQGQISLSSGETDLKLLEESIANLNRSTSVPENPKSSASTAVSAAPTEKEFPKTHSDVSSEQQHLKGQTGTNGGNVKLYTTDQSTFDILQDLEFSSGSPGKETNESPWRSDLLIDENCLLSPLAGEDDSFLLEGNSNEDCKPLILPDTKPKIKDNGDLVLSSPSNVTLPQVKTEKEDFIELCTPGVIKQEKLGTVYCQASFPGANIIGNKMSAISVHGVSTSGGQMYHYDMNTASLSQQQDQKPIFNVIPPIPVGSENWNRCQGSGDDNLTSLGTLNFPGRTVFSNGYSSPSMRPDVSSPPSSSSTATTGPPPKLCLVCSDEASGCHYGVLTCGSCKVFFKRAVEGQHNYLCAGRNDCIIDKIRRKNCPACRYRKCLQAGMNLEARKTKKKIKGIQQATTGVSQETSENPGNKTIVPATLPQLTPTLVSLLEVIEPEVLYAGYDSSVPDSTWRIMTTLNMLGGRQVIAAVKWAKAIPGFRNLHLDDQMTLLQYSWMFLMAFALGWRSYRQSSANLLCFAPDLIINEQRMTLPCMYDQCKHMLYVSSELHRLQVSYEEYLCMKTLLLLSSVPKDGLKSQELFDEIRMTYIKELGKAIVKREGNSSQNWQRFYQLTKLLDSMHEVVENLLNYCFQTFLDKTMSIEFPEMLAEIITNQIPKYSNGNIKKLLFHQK

| Structure (SMILES) | Potency [1] [µM] | activity change, negative = inhibition [2] [%] | activity change, negative = inhibition [3] | activity change, negative = inhibition [4] [%] | activity, negative = inhibition [5] [%] | Potency [6] [µM] | Potency [7] [µM] | Potency [8] | Potency [9] | Potency [3] |
| --- | --- | --- | --- | --- | --- | --- | --- | --- | --- | --- |
| CC1(C)OC[C@@H]2O[C@H](n3cnc4c(N)nc(Cl)nc43)[C@@H](OS(C)(=O)=O)[C@@H]2O1 | > 11.4 | -1.96 | -14.5% [at 2.29 µM] | -7 | -0.333 | > 46 | > 9.22 | inactive | inactive |  |
| Nc1ccc(N=Nc2c(S(=O)(=O)O)cc3ccccc3c2S(=O)(=O)O)cc1 | > 11.4 | -5.64 | -20.9% [at 2.29 µM] | 11.9 | 6.7 | > 46 | > 9.22 | inactive | inactive |  |
| CCC(C)(C)c1ccc(Oc2cccc(C(=O)O)c2)cc1 | > 11.4 | -11.1 |  | -3.61 | -0.214 | > 46 | > 9.22 | inactive | inactive | inactive |
| CN(C)CCCCN1CCc2c(n(C)c3ccccc23)C1=O | > 11.4 | 14 | -14.1% [at 2.29 µM] | 5.6 | 3.15 | > 46 | > 9.22 | inactive | inactive |  |
| O=C(O)c1ccc(Nc2ccnc3cc(Cl)ccc23)cc1O | > 11.4 | -7.31 |  | 11.5 | -9.48 | > 46 | > 9.22 | inactive | inactive | 3.98 µM (active) |
| CC(C)CNc1nc(N)[nH]c(=O)c1NC=O | > 11.4 | 9 |  | -1.94 | 7.03 | > 46 | > 9.22 | inactive | inactive | inactive |
| CC(C)=NNc1ncnc2nc[nH]c12 | > 11.4 | -3.94 |  | 3.34 | 8.2 | > 46 | > 9.22 | inactive | inactive | 0.794 µM (active) |
| NCC(=O)Nc1ccccc1 | > 11.4 | 4.23 |  | 1.46 | 4.18 | > 46 | > 9.22 | inactive | inactive | 2.51 µM (active) |
| Cc1ccccc1S(=O)(=O)O[C@@H]1NS(=O)(=O)c2ccccc21 | > 11.4 | 6.97 | 13.5% [at 2.29 µM] | 10.8 | 0.825 | > 46 | > 9.22 | inactive | inactive |  |
| N[C@@H](CSC(=O)c1ccccc1)C(=O)O | > 11.4 | -5.26 |  | 3.72 | 4.69 | > 46 | > 9.22 | inactive | inactive | inactive |
| CC1(C)O[C@H]2[C@@H](O1)[C@@H](On1nnc3ccc(Cl)cc31)O[C@@H]2[C@@H]1COC(C)(C)O1 | > 11.4 | -0.0878 | -10.9% [at 2.29 µM] | 3.42 | 2.63 | > 46 | > 9.22 | inactive | inactive |  |
| N[C@@H]1[C@@H]2[C@@H]3C[C@H]4N(CC[C@@]14C(=O)C(=O)O)CC3=CCO[C@@H]2CC(=O)O | > 11.4 | -3.74 |  | 4.96 | 6.97 | > 46 | > 9.22 | inactive | inactive | inactive |
| C[C@@H](CNC(N)=O)NC(N)=O | > 11.4 | 4.39 |  | 12.2 | 5.82 | > 46 | > 9.22 | inactive | inactive | inactive |
| NC(N)=NC[C@@H]1CCCCCCN1 | > 11.4 | 2 |  | 4.87 | -5.43 | > 46 | > 9.22 | inactive | inactive | inactive |
| CC(C)Cn1cnc2c(Sc3c([N+](=O)[O-])ncn3C)nc(N)nc21 | > 11.4 | -3.59 | 8.1% [at 2.29 µM] | -13.9 | 11.4 | > 46 | > 9.22 | inactive | inactive |  |
| COc1ccc(CSC2=C(C#N)C(=O)NC3(CCCCC3)S2)cc1 | > 11.4 | 4.52 | -5.8% [at 2.29 µM] | 7.32 | 1.46 | > 46 | > 9.22 | inactive | inactive |  |
| Nc1nc(-c2cc(-c3cccc4ccccc34)nc(N)n2)cc(-c2cccc3ccccc23)n1 | > 11.4 | -7.45 | -4.4% [at 2.29 µM] | 3.93 | -4.92 | > 46 | > 9.22 | inactive | inactive |  |
| C[C@H](Br)C(=O)c1ccc2cc(Br)c3ccccc3c2c1 | > 11.4 | -18.5 |  | 26.1 | -2.19 | > 46 | > 9.22 | inactive | inactive | 0.158 µM (active) |
| O=C(O)[C@@H](O)c1ccc(F)cc1 | > 11.4 | 26.9 |  | 11 | 8.22 | > 46 | > 9.22 | inactive | inactive | inactive |
| CC(=O)N[C@H](Cc1ccc(O)cc1)C(=O)O | > 11.4 | -0.588 |  | -3.29 | -0.609 | > 46 | > 9.22 | inactive | inactive | inactive |
| OCCCSCCO | > 11.4 | 5.52 | -19.1% [at 2.29 µM] | 7.44 | -0.432 | > 46 | > 9.22 | inactive | inactive |  |
| O=c1c[n+](CC[n+]2cc(=O)o[nH]2)[nH]o1 | > 11.4 | 2.98 |  | 12.3 | 4.21 | > 46 | > 9.22 | inactive | inactive | 2.51 µM (active) |
| Cn1c(N)c(N=Nc2ccc(S(N)(=O)=O)cc2)c(=O)n(C)c1=O | > 11.4 | 12.7 | -12.8% [at 2.29 µM] | 16.4 | 24.3 | > 46 | > 9.22 | inactive | inactive |  |
| O=C(O)c1ccc(C(=O)c2ccccc2C(=O)O)cc1C(=O)O | > 11.4 | -15.3 |  | 20.9 | -1.86 | > 46 | > 9.22 | inactive | inactive | inactive |
| Cc1noc(NC(=O)Nc2ccccc2F)c1C#N | > 11.4 | -0.973 |  | 11.4 | -14.1 | > 46 | > 9.22 | inactive | inactive | 0.794 µM (active) |
| N=C(N)SCc1cccc(-c2nc3ccccc3c(=O)o2)c1 | > 11.4 | 0.968 | -10.3% [at 2.29 µM] | 10.1 | 2.22 | > 46 | > 9.22 | inactive | inactive |  |
| COc1ccc2[nH]c3cc4c(=O)c5cc(OC)ccc5[nH]c4cc3c(=O)c2c1 | > 11.4 | -2.15 | -6% [at 2.29 µM] | -1.64 | -1.86 | > 46 | > 9.22 | inactive | inactive |  |
| c1ccc(CCCNc2nnnc3ccccc23)cc1 | > 11.4 | -4.34 |  | -23 | -4.36 | > 46 | > 9.22 | inactive | inactive | 3.98 µM (active) |
| CN(C)CCNS(=O)(=O)N(C)C | > 11.4 | -0.375 |  | 3.58 | 4.72 | > 46 | > 9.22 | inactive | inactive | inactive |
| O=P(O)(CCP(=O)(O)c1ccccc1)c1ccccc1 | > 11.4 | -9.71 |  | 12.9 | 1.66 | > 46 | > 9.22 | inactive | inactive | inactive |

From PubChem BioAssay (NCATS)
